{
  "source": "PubChem BioAssay (NCATS)",
  "key": {"[1]": {"target": "Aldehyde dehydrogenase, mitochondrial (Homo sapiens) (UniProt P05091)", "experiment": "qHTS for Inhibitors of the Aldehyde Dehydrogenase Family (ALDH2) Validation screens (AID 2061302; active means well fitted inhibition curve with a large enough effect; title and protocol of this record describe different tests)"}, "[2]": {"target": "Cellular tumor antigen p53 (Homo sapiens) (UniProt P04637)", "sequence (P04637 whole entry, looked up)": "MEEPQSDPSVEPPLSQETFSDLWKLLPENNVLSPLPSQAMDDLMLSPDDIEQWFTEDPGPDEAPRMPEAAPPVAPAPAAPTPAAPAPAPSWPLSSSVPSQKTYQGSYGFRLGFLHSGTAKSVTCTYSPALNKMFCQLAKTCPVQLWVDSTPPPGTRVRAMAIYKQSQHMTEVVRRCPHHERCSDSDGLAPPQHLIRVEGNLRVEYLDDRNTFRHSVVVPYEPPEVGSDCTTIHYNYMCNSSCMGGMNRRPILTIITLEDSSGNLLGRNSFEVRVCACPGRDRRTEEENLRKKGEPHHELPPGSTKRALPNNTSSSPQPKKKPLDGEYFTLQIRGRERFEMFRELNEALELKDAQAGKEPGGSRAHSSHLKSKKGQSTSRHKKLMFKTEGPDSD", "experiment": "Primary qHTS for small molecule compounds that upregulate eGFP-tagged delta133p53alpha (in C-terminal) cells. (AID 2060324); further: potency means the concentration at half of the fitted maximal effect", "summary_of_the_method": "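NCI-H358 cells pre-induced 24 h with 100 ng/ml doxycycline to express delta133p53alpha-eGFP, then dosed in doxycycline-free medium for 24 h at 37C. Fixed, Hoechst-stained; GFP intensity by laser scanning cytometry, normalized to DMSO wells.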"}, "[3]": {"target": "Retinaldehyde dehydrogenase 3 (Homo sapiens) (UniProt P47895)", "experiment": "qHTS for Inhibitors of the Aldehyde Dehydrogenase Family (ALDH1A3) Validation screen (AID 2061312); further: nearly all actives have a fitted effect of over 45% in size"}, "[4]": {"target": "Aldehyde dehydrogenase, mitochondrial (Homo sapiens) (UniProt P05091)", "experiment": "qHTS for Inhibitors of the Aldehyde Dehydrogenase Family (ALDH2) Primary screen (AID 2061308); further: nearly all actives have a fitted effect of over 55% in size"}, "[5]": {"target": "Retinaldehyde dehydrogenase 3 (Homo sapiens) (UniProt P47895)", "experiment": "qHTS for Inhibitors of the Aldehyde Dehydrogenase Family (ALDH1A3) Primary screen (AID 2061315)"}, "[6]": {"target": "Cellular tumor antigen p53 (Homo sapiens) (UniProt P04637)", "experiment": "Primary qHTS for small molecule compounds that upregulate eGFP-tagged delta133p53alpha (in N-terminal) cells. (AID 2060322); further: series mostly up to about 56 µM; nearly all actives have a fitted effect of over 75% in size", "details": "NCI-H358 eGFP-delta133p53alpha fluorescence, 24 h; activation: stronger effect = higher value", "summary_of_the_method": "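NCI-H358 cells pre-induced 24 h with 10 ng/ml doxycycline to express N-terminal eGFP-delta133p53alpha, then dosed 24 h at 37C without doxycycline; fixed, Hoechst-stained, GFP intensity by laser scanning cytometry, normalized to DMSO (0%) and 57.5 uM 5-azacytidine (100%).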"}, "[7]": {"experiment": "BET inhibitor-based combinations targeting novel dependencies in MECOM-rearranged (r) AML: UCSD-AML1 cell line (AID 2202235); further: series mostly up to about 46 µM; nearly all actives have a fitted effect of over 40% in size", "summary_of_the_method": "(§1)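 Cells at 500/well were exposed for 48 hr to MIPE v5.0 drugs as 11-point dose curves. Viability was read by CellTiter-Glo luminescence and normalized to DMSO and empty-well controls. Activity was expressed as AUC and per-cell-line Z-AUC.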"}, "[8]": {"experiment": "BET inhibitor-based combinations targeting novel dependencies in MECOM-rearranged (r) AML: AML-191 cell line (AID 2202236)", "summary_of_the_method": "(§2)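 AML cell lines seeded at 500 cells/well, treated with 11-point dose curves for 48 h. Viability by CellTiter-Glo luminescence, normalised to DMSO and empty wells; activity expressed as AUC and per-cell-line Z-transformed AUC.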"}, "[9]": {"experiment": "BET inhibitor-based combinations targeting novel dependencies in MECOM-rearranged (r) AML: SET-2 cell line (AID 2202231)", "details": "SET-2 AML cells viability, CellTiter-Glo luminescence, 48 h; viability: stronger effect = lower value, concentration not given here", "summary_of_the_method": "as §2"}, "[10]": {"experiment": "BET inhibitor-based combinations targeting novel dependencies in MECOM-rearranged (r) AML: OCI-AML3 cell line (AID 2202232)", "details": "Potency: OCI-AML3 viability", "summary_of_the_method": "as §2"}, "[11]": {"experiment": "BET inhibitor-based combinations targeting novel dependencies in MECOM-rearranged (r) AML: MV-4-11 cell line (AID 2202233)", "summary_of_the_method": "as §1"}, "[12]": {"experiment": "BET inhibitor-based combinations targeting novel dependencies in MECOM-rearranged (r) AML: HNT-34 cell line (AID 2202234)", "summary_of_the_method": "as §1"}},
  "note": "Inconclusive results are not listed. Where a call stands in place of a potency, no number is given. A number with no mark means an inactive call. Activity calls are given as the source filed them. Unless noted, the call rests on the fitted dose curve; in most records, active means well fitted curve in the direction sought with a large enough effect; inconclusive means small, poorly fitted or top-dose-only effect, or another doubt; inactive means no such curve, though single readings can be large; an effect the other way counts as inactive or inconclusive.",
  "data": [
    {"compound": "NNC(N)=O", "values": [
      {"measurement": "Potency", "setting": "[1]", "result": "inactive"}
    ]},
    {"compound": "O=C1/C(=C/c2ccccc2)C[C@@]2(O)[C@H]3Cc4ccc(O)c5c4[C@@]2(CCN3CC2CC2)[C@H]1O5", "values": [
      {"measurement": "Potency", "setting": "[2]", "result": "21.3 µM (active)"},
      {"measurement": "Potency", "setting": "[1]", "result": "inactive"},
      {"measurement": "Potency", "setting": "[3]", "result": "inactive"}
    ]},
    {"compound": "Cc1ncsc1CCCl", "values": [
      {"measurement": "Potency", "setting": "[1]", "result": "inactive"}
    ]},
    {"compound": "CCCN1CCC[C@@H](c2cccc(O)c2)C1", "values": [
      {"measurement": "Potency", "setting": "[2]", "result": "inactive"},
      {"measurement": "Potency", "setting": "[1]", "result": "inactive"},
      {"measurement": "Potency", "setting": "[3]", "result": "inactive"}
    ]},
    {"compound": "O=c1[nH]c2ccccc2n1C1CCN(CCCC(c2ccc(F)cc2)c2ccc(F)cc2)CC1", "values": [
      {"measurement": "Potency", "setting": "[1]", "result": "inactive"},
      {"measurement": "Potency", "setting": "[4]", "result": "inactive"},
      {"measurement": "Potency", "setting": "[3]", "result": "inactive"},
      {"measurement": "Potency", "setting": "[5]", "result": "inactive"}
    ]},
    {"compound": "N#C/C(=C/c1ccc(O)c(O)c1)C(N)=S", "values": [
      {"measurement": "Potency", "setting": "[2]", "result": "inactive"}
    ]},
    {"compound": "CC(Cc1ccc(O)cc1)NCC(O)c1cc(O)cc(O)c1", "note": "(stereo unspecified)", "values": [
      {"measurement": "Potency", "setting": "[1]", "result": "inactive"},
      {"measurement": "Potency", "setting": "[3]", "result": "inactive"}
    ]},
    {"compound": "CCCCCC[C@H]1C(=O)O[C@H](C)[C@H](NC(=O)c2cccc(NC=O)c2O)C(=O)O[C@@H](C)[C@@H]1OC(=O)CC(C)C", "values": [
      {"measurement": "activation", "setting": "[6]", "result": -21.7, "unit": "%"},
      {"measurement": "Potency", "setting": "[7]", "result": "inactive"},
      {"measurement": "Potency", "setting": "[8]", "result": "0.263 µM (active)"}
    ]},
    {"compound": "CCN1C[C@@]2(COC)C3[C@@H](OC)C4[C@@H]1C3([C@@H]1C[C@]3(O)[C@H](OC(=O)c5ccccc5)[C@@H]1[C@]4(OC(C)=O)[C@@H](O)[C@@H]3OC)[C@H](OC)C[C@H]2O", "values": [
      {"measurement": "Potency", "setting": "[2]", "result": "inactive"},
      {"measurement": "Potency", "setting": "[1]", "result": "inactive"},
      {"measurement": "Potency", "setting": "[3]", "result": "inactive"}
    ]},
    {"compound": "C[C@@H]1O[C@@H](O[C@H]2C[C@@H](O)[C@]3(CO)[C@H]4[C@H](O)C[C@]5(C)[C@@H](C6=CC(=O)OC6)CC[C@]5(O)[C@@H]4CC[C@]3(O)C2)[C@H](O)[C@H](O)[C@H]1O", "values": [
      {"measurement": "Potency", "setting": "[1]", "result": "inactive"},
      {"measurement": "Potency", "setting": "[4]", "result": "inactive"},
      {"measurement": "Potency", "setting": "[3]", "result": "inactive"},
      {"measurement": "Potency", "setting": "[5]", "result": "inactive"},
      {"measurement": "Potency", "setting": "[9]", "result": "0.0742 µM (active)"},
      {"measurement": "Potency", "setting": "[10]", "result": "0.0661 µM (active)"},
      {"measurement": "Potency", "setting": "[11]", "result": "0.118 µM (active)"},
      {"measurement": "Potency", "setting": "[12]", "result": "0.0934 µM (active)"}
    ]},
    {"compound": "C[C@H](N)CN1CCc2ccc(Br)cc21", "values": [
      {"measurement": "Potency", "setting": "[1]", "result": "inactive"},
      {"measurement": "Potency", "setting": "[3]", "result": "inactive"}
    ]}
  ]
}
